Source: PubChem BioAssay
An excerpt weighted towards active compounds, which were near 4.1% of everything screened.
hcDAF-12 act: H. contortus DAF-12 nuclear receptor activators, primary screen, cell-based, luminescence, HEK293, lit1-tk-luc reporter; HEK293 hcDAF-12 lit1-tk-luc reporter; 0% DMSO, 100% Δ7-dafachronic acid; activation, % at 6.8 µM; hit rate 1.4% among 370,000; AID 652067, 2013;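 active = activation above the mean of all tested compounds plus 3 SD, cut at about 5.5% in these data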;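 note: 100% = response to 3 µM Δ7-dafachronic acid high control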
hgDAF-12 ag: H. glycines DAF-12 receptor agonists, primary screen, cell-based, luminescence, HEK293, GAL4 fusion, UAS-luciferase | activation, % at 6.8 µM | HEK293 GAL4-hgDAF12 UAS-luciferase reporter, agonist luminescence; normalized to butyrate control | Nuclear hormone receptor DAF-12 (Heterodera glycines), GAL4 fusion | hit rate 1.8% among 370,000;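 active = activation above a cutoff set at the mean of all screened compounds plus 3 SD, cut at about 10% in these data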;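 note: 0% = DMSO wells and 100% = sodium butyrate wells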
ssDAF12 agonist: S. stercoralis DAF-12 nuclear receptor activators, primary screen, cell-based, luminescence, HEK293, GRIP1 co-expression, lit1-tk-luc | Nuclear hormone receptor DAF-12 (Strongyloides stercoralis) | HEK293 ssDAF-12/GRIP1 lit1-tk-luc reporter; % of 3 µM dafachronic acid response | activation, % at 6.8 µM | hit rate 1% among 370,000;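 active = activation above the mean over all tested compounds plus 3 SD, cut at about 0.9% in these data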;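 note: 0% = DMSO-only wells and 100% = 3 µM delta7-dafachronic acid wells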
DAX1 inh-1: DAX1 (NR0B1) inhibitors on StAR promoter, primary screen, cell-based, luminescence, SF-1 (NR5A1), full-length DAX-1 | AID 652010, 2013 | hit rate 1.1% among 370,000 | inhibition, % at 6.8 µM | HEK293T StAR-luciferase reporter, SF-1/DAX-1 repression relief;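 active = inhibition above the mean over all tested compounds plus 3 SD, cut at about 3.6% in these data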;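 note: 0% = DAX-1 cells with DMSO and 100% = cells lacking DAX-1 with DMSO; higher inhibition means more luminescence from relief of DAX-1 repression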
DAX1 inh-2: DAX1 (NR0B1) inhibitors, primary screen, cell-based, HEK293, Gal4-DAX1, luciferase luminescence. hit rate 0.99% among 340,000. HEK293 Gal4-DAX1 luciferase reporter. inhibition, % at 6.75 µM;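 active = inhibition above the mean over all tested compounds plus 3 SD, cut at about 4.2% in these data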;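 note: 0% = DAX1-transfected cells with DMSO and 100% = empty-vector control cells with DMSO; inhibition shows as a rise in luminescence from relieved DAX1 repression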
Target sequence (P51843 207-470 limits assumed): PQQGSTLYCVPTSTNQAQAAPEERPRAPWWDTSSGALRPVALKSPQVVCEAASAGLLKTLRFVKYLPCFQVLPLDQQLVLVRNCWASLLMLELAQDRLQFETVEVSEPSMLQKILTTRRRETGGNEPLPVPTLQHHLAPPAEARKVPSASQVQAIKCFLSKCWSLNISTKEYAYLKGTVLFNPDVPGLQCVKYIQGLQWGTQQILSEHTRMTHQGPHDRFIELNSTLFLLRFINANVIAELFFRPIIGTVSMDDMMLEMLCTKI
LXRb hcDAF ctr: LXR agonists, Gal4 luciferase reporter, confirmation, counter-screen for hcDAF-12 agonist project, cell-based, luminescence, HEK293, H. contortus campaign. shares compounds with hcDAF-12 act. HEK293 Gal4-LXR tk-luc reporter, 24 h; normalized: DMSO 0%, positive control 100%. activation, % at 6.8 µM. 3,400 tested, under 10 active;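 active = mean percent activation of the reporter above a cutoff set as the average over tested compounds plus their standard deviation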
hcDAF12 conf: H. contortus DAF-12 receptor agonists, confirmation, cell-based, luminescence, HEK293, lit1-tk-luc, triplicate. shares compounds with hcDAF-12 act. HEK293 hcDAF-12 lit1-tk-luc reporter; % of Δ7-dafachronic acid response. activation, % at 6.8 µM. hit rate 61% among 3,400;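 active = mean activation across triplicate tests above the threshold derived from the earlier primary screen, cut at about 5.5% in these data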;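 note: 0% = DMSO only wells and 100% = 3 µM Δ7-dafachronic acid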
Active calls of the source: *; · = no result shown.

SMILES	hcDAF-12 act	hgDAF-12 ag	ssDAF12 agonist	DAX1 inh-1	DAX1 inh-2	LXRb hcDAF ctr	hcDAF12 conf
O=C(Nc1ccc(N2CCCC2)cc1)C(c1ccccc1)c1ccccc1	-1	-2	-1	0	0	·	·
CCn1cc(Cl)c(C(=O)Nc2cccc(C(F)(F)F)c2)n1	1	3	-1	0	0	·	·
Cc1cccc(NC(=O)Nc2ccc(Br)cc2)n1	7.6*	6	1.3*	0	4	1	6.2*
Cn1cccc1C(=O)N1CCN(S(=O)(=O)c2cccs2)CC1	1	-2	-1	-1	·	·	·
Cc1cccc2sc(NNC(=O)C3=COCCO3)nc12	2	3	-1	0	3	·	·
O=C(CSc1nnc2ccccn12)c1ccc2c(c1)OCCO2	6.6*	9	0	3.8*	3	1	4
CCS(=O)(=O)Nc1c(C(=O)O)[nH]c2ccccc12	7.6*	1	0	1	0	0	5
COC(=O)CN1CCN(C(=O)c2nocc2C)CC1	-1	1	-2	1	·	·	·
CCCCN1C[C@@H](COCc2ccccc2)Oc2cccc(F)c2S1(=O)=O	-3	5	-1	-2	·	·	·
Cc1[nH]n(-c2ccccc2)c(=O)c1N=Nc1ccc(Cl)cc1	8.6*	2	0	0	0	0	5
CCCCC12CN3CCN(CC(C3)/C1=N\NC(=O)c1ccccc1N)C2	9.4*	11*	0	3	2	0	-1
CCOc1ccc(Cn2nnc(C(=O)NCCc3ccc(Cl)cc3)c2N)cc1	-2	0	-1	-1	2	·	·
COc1ccc(-c2nnc(SCC(=O)NN=C(C)c3cccc4ccccc34)n2-c2ccccc2)cc1	-3	3	-1	-2	·	·	·
CSc1nnc(-c2cc3c(s2)-c2ccccc2CC3)o1	9.8*	11*	2.6*	3	3	1	11*
CC(=O)Nc1sc(N/N=C\c2cccc(Cl)c2)nc1-c1cccs1	8.4*	5	-1	1	1	0	7.8*
CCCc1nc2oc3ccccc3c(=O)c2c(=O)n1-c1ccccc1	9.5*	4	1.2*	0	·	1	8.0*
NC(=O)c1ccccc1N/C=C/C(=O)c1cccs1	8.3*	10	1	3	2	2	5.6*
Cc1ccc(Nc2nc(-c3cccnc3)cs2)cc1Cl	11*	9	1	1	4	1	12*
COC(=O)C1CN(C2CCCC2)CCS(=O)(=O)N1Cc1ccc(F)cc1 (stereo not given)	-2	3	-2	-1	·	·	·
CN(C)CCNC(=O)C(=O)C1C(=O)Nc2ccccc21 (stereo not given)	8.0*	-1	0.9*	0	·	0	5
Cc1c(C(=O)/C=C/c2cccs2)oc2ccc(F)cc12	8.3*	12*	0	0	2	1	14*
O=C(O)c1[nH]c2ccccc2c1-c1ccccc1	-1	1	-1	0	1	·	·
O=C1CCN(Cc2nc(-c3ccc(Cl)cc3)no2)CCN1	1	-3	-1	-1	-1	·	·
COc1ccc([C@H]2OC(=O)C[C@H]2C(=O)N2CCN(C(=O)C3CCCO3)CC2)cc1OC (stereo not given in full)	0	1	-2	1	·	·	·
O=C(O)Cn1cc(/C=N/Nc2ccc([N+](=O)[O-])cn2)c2ccccc21	7.9*	7	1.4*	0	5.4*	0	4
SMILES	hcDAF-12 act	hgDAF-12 ag	ssDAF12 agonist	DAX1 inh-1	DAX1 inh-2	LXRb hcDAF ctr	hcDAF12 conf
O=C(NCc1ccccn1)Nc1ccccc1C(F)(F)F	0	0	0	0	0	·	·
Cc1cccc(SCC(=O)Nc2ccc3c(c2)OCCO3)c1	7.1*	5	0	1	1	1	5.8*
CN(C)c1ccc(N=Cc2nc(-c3ccccc3)oc2OC(=O)c2ccccc2)cc1	6.8*	13*	-1	2	1	0	4
CC(=O)Nc1ccc(-c2ccnc3c2CC(C(=O)NCCc2ccccc2)O3)cc1 (stereo not given)	-1	-1	-1	0	·	·	·
Cc1sc(NC(=O)c2cccs2)c(C(N)=O)c1C	8.5*	9	0	1	1	0	6.2*
Cc1oc(-c2nc3ccccc3n2C)cc1C(=O)c1ccccc1	11*	9	1.2*	3	-2	2	13*
N=c1c2c(-c3ccccc3)c(-c3ccccc3)n(Cc3ccccc3)c2ncn1C1CCOCC1	-1	-3	-1	-3	·	·	·
Cc1ccc(S(=O)(=O)NCCCCCCNS(=O)(=O)c2ccc(C)cc2)cc1	-2	-1	-2	-2	1	·	·
COc1ccc(CN2CCN(Cc3ccccc3F)CC2)cc1OC	0	-1	-1	0	0	·	·
C/C(=N\O)c1sc(-c2ccccc2)nc1C	12*	12*	1.1*	3.8*	2	1	7.2*
COc1ccc(C2=NN(S(C)(=O)=O)C(c3ccc4nccnc4c3)C2)cc1 (stereo not given)	8.4*	7	1	1	0	0	4
Cc1ccc(Nc2nnc(SCC(=O)NCCN3C(=O)CSC3=O)s2)cc1C	12*	11*	-1	2	0	0	3
O=C(Nc1ccn(Cc2ccc(Cl)cc2)n1)c1ccccc1	3	10	-1	1	1	·	·
O=C(NCc1ccccc1)c1cccc(COc2ccccc2Cl)c1	3	9	-1	-1	-2	·	·
O=C(NNc1nc2ccccc2s1)Nc1ccc(Cl)c(Cl)c1	2	-7	-1	0	0	·	·
